# Bioassay records as filed in PubChem.
# BaF3 parental: counter-screen for JAK2V617F inhibitors: parental Ba/F3 viability inhibitors. CellTiter-Glo ATP luminescence. inhibition, % at 5.6 µM. 220,000 tested, 1.1% active;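 active = inhibition above a per-campaign cutoff, the mean inhibition of all tested compounds plus 3 SD, cut at about 27% in these data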;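 also: 0% = DMSO wells and 100% = JAK Inhibitor I control wells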
# IEC-6 cytotox: counter-screen for KLF5 inhibitors: cytotoxicity in IEC-6 cells; AID 1825; 290,000 tested, 0.78% active; IEC-6 cytotoxicity, luminescence viability; inhibition, % at 5 µM;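 also: 0% = plate median of test compound wells and 100% = cytotoxic reference compound wells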
# aSyn UTR inh: 5' untranslated region of α-synuclein, MLPCN primary screen; alpha-synuclein 5'UTR reporter, inhibitor activity; inhibition, % (tested at 7.5 µM); 300,000 tested, 0.82% active; AID 1813; in the data active = inhibition above about 60%;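 also: H4 neuroglioblastoma cells stably carrying SNCA 5'UTR luciferase fusion; 0% = DMSO wells and 100% = positive control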
# KLF5 inh: kruppel-like factor 5 inhibition. 290,000 tested, 0.23% active. AID 1700. inhibition, % at 5 µM. DLD-1 KLF5 promoter-luciferase reporter, luminescence;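 active = inhibition above a per-plate limit of that plate's mean compound inhibition plus 3 SD, cut at about 60% in these data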;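 also: 0% = DMSO wells and 100% = LY294002 at 200 µM; higher means less KLF5 promoter-driven luciferase light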
# Ba/F3 V617F tox: loss of viability in JAK2V617F-driven Ba/F3 cells. Ba/F3 EpoR-JAK2V617F viability, ATP luminescence. 220,000 tested, 1.1% active. inhibition, % at 5.6 µM;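 active = inhibition above the campaign mean plus 3 SD over all tested compounds, cut at about 24% in these data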;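 also: cytokine-independent growth of Ba/F3 cells driven by EpoR plus mutant JAK2; 0% = DMSO-treated cells and 100% = JAK inhibitor I control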
# APP transl inh: APP translation inhibition. SH-SY5Y APP 5'UTR-luciferase reporter, luminescence. inhibition, % at 2 µM. 190,000 tested, 0.82% active. AID 1285;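 active = inhibition above a set limit, derived from the sample mean plus 3 SD, cut at about 45% in these data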
# IEC-6 tox confirm: IEC-6 cytotoxicity, confirmation assay. shares compounds with IEC-6 cytotox. IEC-6 rat intestinal epithelial viability, luminescence. inhibition, % at 5 µM. 1,900 tested, 63% active. AID 1907;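 also: 0% = vehicle and 100% = reference cytotoxic drug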
# * marks the source's active call; other numbers are inactive results; ? = inconclusive; . = not tested or not shown. This is a sample that favours compounds with a hit; in the whole collection about 2.2% have one here. Rule as the data show it, unless noted: active = inhibition above about 22%; inactive = the rest.
SMILES,BaF3 parental,IEC-6 cytotox,aSyn UTR inh,KLF5 inh,Ba/F3 V617F tox,APP transl inh,IEC-6 tox confirm
CN(C)CCCNc1nc(-c2ccccc2)nc2ccccc12,5.2,4.4,-7.9,-11.2,5.2,.,.
CCS(=O)(=O)c1ncc(Cl)c(C(=O)Nc2ccc(C)cc2)n1,.,74.9*,-27.4,19.7,.,.,41.7*
COc1cc(CC(=O)OCC(=O)c2ccc3c(c2)OCCO3)cc(OC)c1OC,79.1*,88.0*,100.5*,42.4,71.9*,94.2*,56.0*
COc1ccc(Cl)cc1NC(=O)CN(C)CC(=O)Nc1cc(OC)c(OC)c(OC)c1,.,40.1*,3.9,54.1,.,.,32.8*
COc1ccccc1C(CNc1ccc(S(=O)(=O)N2CCCC2)cc1[N+](=O)[O-])N(C)C (configuration not stated),.,22.0*,18.6,-22.1,.,.,8.5
Cc1cc(NC(=O)c2ccc([N+](=O)[O-])o2)ccc1NC(=O)c1ccco1,78.3*,86.7*,-110.4,9.8,83.0*,79.0*,25.3*
CSc1cccc(NS(=O)(=O)c2ccc3c(c2)CCN3C(C)=O)c1,.,33.4*,-4.0,41.9,.,.,19.0
NCC(=O)Nc1ccc(Cl)cc1C(=O)c1ccc[nH]1,37.5*,31.0*,-23.4,-26.7,58.3*,.,9.3
COc1cc(/C=C/c2ccc3cccc(O)c3n2)cc(OC)c1OC,.,30.4*,-23.7,-0.2,.,.,3.8
COC(=O)c1cccc(Nc2c3c(nc4ccccc24)CCC3)c1,.,27.7*,-34.3,-7.2,.,.,8.0
Cc1cc(C)n(CCC(=O)N/N=C/c2ccc(O)cc2)n1,5.2,-1.9,20.9,-25.1,-1.5,15.7,.
c1csc(-c2nc3c4ccccc4c4ccccc4c3[nH]2)c1,10.2,24.2*,-72.9,-13.8,7.9,7.3,23.1*
CC(C)(C)NC(=O)COc1ccc2oc3c(c2c1)CCCC3,.,-0.6,-2.9,-23.7,.,.,.
COc1cc(C(=O)NNC(=O)C2CC=CCC2C(=O)O)cc(OC)c1OC (configuration not stated),44.4*,70.1*,5.2,39.0,60.3*,64.8*,-3.2
COc1cc(NC(=O)c2noc(C)c2[N+](=O)[O-])c(OC)cc1Cl,.,64.4*,-9.4,-47.0,.,.,17.3
CCCCC(=O)NC(c1ccc([N+](=O)[O-])cc1)c1c(O)ccc2ccccc12 (configuration not stated),2.0,9.5,29.5,-11.5,-0.7,11.7,.
Cn1c(SCn2nnc3ccccc3c2=O)nc2ccccc2c1=O,-1.8,-5.1,-11.2,-14.3,-4.0,1.9,.
O=C(Nc1cc(Cl)ccc1-n1cncn1)c1cc(S(=O)(=O)N2CCOCC2)ccc1F,.,26.4*,9.3,-8.4,.,.,3.8
O=C(CN(C(=O)CCC(=O)Nc1nccs1)c1ccccc1F)NCCc1ccccc1,.,-0.5,7.8,-17.1,.,.,.
Cc1ccc(C)c(N(C)C(=O)CCS(=O)(=O)c2cccc3nonc23)c1,.,0.5,10.9,-49.5,.,.,.
COc1cccc(N(CC(=O)NCCSc2ccccn2)S(=O)(=O)c2ccccc2)c1,.,3.7,-2.9,-12.5,.,.,.
COc1cccc(OCc2cc(C(=O)N3CCN(C)C(c4ccccc4)C3)no2)c1 (configuration not stated),.,-0.6,-58.7,-71.7,.,.,.
COc1ccc(-c2cn3nc(SCC(=O)NC4CCCCC4)ccc3n2)cc1,.,-5.8,0.4,-124.0,.,.,.
CCOC(=O)c1ccccc1NC(=O)COC(=O)CSc1ccccc1,.,.,2.5,.,.,.,.
Cc1cc(C)cc(NS(=O)(=O)c2ccc3c(c2)c(=O)n(C)c(=O)n3C)c1,66.6*,35.2*,?,33.3,49.2*,14.8,33.3*
SMILES,BaF3 parental,IEC-6 cytotox,aSyn UTR inh,KLF5 inh,Ba/F3 V617F tox,APP transl inh,IEC-6 tox confirm
CCOc1ccccc1NC(=O)CN(C)S(=O)(=O)c1ccc2[nH]c(=O)oc2c1,.,1.0,-2.1,-7.2,.,.,.
Cc1cccc(NC(=O)C2CCN(S(=O)(=O)c3c(C)noc3C)CC2)c1,.,-8.0,3.5,-43.2,.,.,.
O=C(Nc1cccnc1)c1ccc([N+](=O)[O-])o1,.,76.2*,-202.4,-11.1,.,.,2.0
O=C(Nc1ccc2c(c1)OCO2)Nc1ccc2c(c1)OCO2,4.8,-3.4,-129.3,-81.3,1.0,-135.6,.
CCOc1ccc(OCCC(=O)N(CCCOC)c2c(N)n(Cc3ccccc3)c(=O)[nH]c2=O)cc1,.,.,13.6,.,.,.,.
COc1ccc(/C=C(/NC(=O)c2ccccc2Cl)C(=O)O)cc1,10.3,-3.6,-21.8,-31.2,-2.5,-5.7,.
CS(=O)(=O)/C(C#N)=C\c1cnc(S(=O)(=O)c2ccccc2)s1,.,35.6*,-36.8,-21.1,.,.,9.3
COc1cc(C(=O)NCC(=O)N2CCN(S(=O)(=O)c3cc(C)ccc3C)CC2)cc(OC)c1OC,.,29.8*,-75.0,14.3,.,.,17.2
O=C(O)/C=C/C(=O)Nc1ccc(S(=O)(=O)Nc2nccs2)cc1,.,-4.9,-33.8,-34.6,.,.,.
C=CCNc1ncnc2c1ncn2C1OC(CO)C(O)C1O (configuration not stated),0.0,74.0*,35.8,16.6,-1.1,9.8,49.1*
O=C(Oc1ccccc1-c1nnco1)c1ccc(Cl)cc1,4.9,33.3*,13.0,-8.8,4.3,-4.6,-6.4
Cc1ccc(OCc2nc(C#N)c(NCc3ccc4c(c3)OCO4)o2)cc1,0.2,5.0,-0.2,-29.6,-2.4,67.0*,.
CCOc1cccc(N2CCN(CCNC(=O)Nc3ccc(C)cc3)CC2)c1C,.,1.1,8.2,-16.3,.,.,.
Cc1cc(C(=O)CSc2cccc[n+]2[O-])c(C)n1-c1ccc(OC(F)F)cc1,-1.9,27.1*,-102.9,-52.5,3.8,.,-1.0
O=C1c2ccccc2S(=O)(=O)c2cc(N3CCN(c4ccccc4)CC3)ccc21,.,.,-18.6,.,.,.,.
N#C/C(=C\c1ccccn1)c1ccccn1,.,28.2*,-50.5,-46.0,.,.,17.4
CN(C)c1ccccc1C(=O)c1ccccc1N(C)C,75.1*,74.0*,-6.3,-18.0,76.6*,90.9*,22.1*
COCCNc1nc2c(c(=O)n(C)c(=O)n2C)n1Cc1cccc(C)c1,43.5*,1.1,15.3,-10.0,45.0*,-2.6,.
CCN(CC)C(=O)Oc1ccc(Cl)c2cccnc12,5.4,0.3,22.7,9.6,0.3,-22.1,.
O=C(NNC(=S)NC(=O)c1ccccc1[N+](=O)[O-])c1ccccc1[N+](=O)[O-],7.2,0.4,-3.8,-27.4,4.2,-6.1,.
Clc1ccc(CSc2nncn2-c2ccc3c(c2)OCCO3)cc1,1.9,32.3*,65.8*,2.3,6.3,.,30.8*
NC(=O)c1ccc(Oc2ccc3c(c2)CCC3)c([N+](=O)[O-])c1,.,1.6,10.6,-19.4,.,.,.
